Results on eleven compounds are retold here after PubChem BioAssay (EPA / NIEHS).

Assay [1] in a line: Tanguay_ZF_120hpf_TR_legacy: (Legacy) Oregon State University Tanguay Lab 120 Hour Post-fertilization zebrafish Assay for Touch Response (AID 2283667). In short, it runs like this:
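Tropical 5D wild-type zebrafish embryos were exposed statically in sealed, foil-covered plates at 28C until 120 hpf, with 0.64% (vol/vol) final DMSO. Touch response was scored as present or absent; embryos that died were not scored.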

Assay [2] in a line: CCTE_Padilla_ZF_144hpf_TERATOSCORE: (Legacy) CCTE's 144 Hour Post-fertilization zebrafish Assay Teratoscore, Padilla Lab (AID 2283679; active = hit-call score of the fitted dose curve at least 0.9, where 1 is the maximum; inactive = score below 0.9;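 for AC50: zebrafish embryos with chorions exposed by immersion from 6-8 hpf to 5 dpf with daily renewal; teratogenicity score from eye scoring of death hatching and malformations at 144 hpf; higher score means more developmental defects relative to DMSO baseline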). In outline: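 Larvae scored by eye at 144 hpf for death, hatching and malformations after a day in clean Hanks'. Before that, daily-renewed exposure at 80 uM (0.4% DMSO, 26C) from roughly 6-8 hpf through 5 dpf, 4 embryos per chemical.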
The nature of assay [3]: CEETOX_H295R_MTT_cell_viability: Viability Assessment in the CeeTox HT-H295R MTT Assay (AID 2283718; active = hit-call score of the fitted dose curve at least 0.9, where 1 is the maximum; inactive = score below 0.9;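 for AC50: curve fitted both ways so AC50 may mark viability loss or gain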). In short, it runs like this:
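H295R cells prestimulated 48 h with 10 uM forskolin, then exposed 48 h to test chemical (0.1% DMSO final). Viability by MTT (0.5 mg/ml, 4 h, 37 C), absorbance 570/650 nm; percent change versus DMSO, bidirectional fit.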

Assay [4] can be described thus: Tanguay_ZF_120hpf_ActivityScore_legacy: (Legacy) Oregon State University Tanguay Lab 120 Hour Post-fertilization zebrafish Assay Score for Activity (AID 2283742).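 For AC50: static exposure from 6 hpf until 120 hpf at 28 °C.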 In outline:
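Tropical 5D wild-type zebrafish embryos, dechorionated with pronase at 4 hpf, were exposed singly from 6 hpf to 120 hpf statically at 28C in 0.64% DMSO. Malformations and mortality were scored as binary by brightfield, with the activity score combining 18 morphology components.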

In assay [5] the target is Luciferin 4-monooxygenase (Photinus pyralis) (UniProt P08659). The assay is described as follows: CCTE_Simmons_QuantiLum_inhib_2: CCTE's Firefly Luciferase Inhibition Assay, Simmons Lab (AID 2283767).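 For AC50: potency for inhibitors that lower luciferase luminescence relative to DMSO.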 In outline: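 Counter-screen for nonspecific enzyme inhibition: purified firefly luciferase incubated 30 min at 37C with chemicals up to 87.5 uM final, then luminescence measured after luciferin/dATP injection; activity fitted against DMSO baseline.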
Chain of Luciferin 4-monooxygenase (Photinus pyralis) (P08659 whole entry, looked up): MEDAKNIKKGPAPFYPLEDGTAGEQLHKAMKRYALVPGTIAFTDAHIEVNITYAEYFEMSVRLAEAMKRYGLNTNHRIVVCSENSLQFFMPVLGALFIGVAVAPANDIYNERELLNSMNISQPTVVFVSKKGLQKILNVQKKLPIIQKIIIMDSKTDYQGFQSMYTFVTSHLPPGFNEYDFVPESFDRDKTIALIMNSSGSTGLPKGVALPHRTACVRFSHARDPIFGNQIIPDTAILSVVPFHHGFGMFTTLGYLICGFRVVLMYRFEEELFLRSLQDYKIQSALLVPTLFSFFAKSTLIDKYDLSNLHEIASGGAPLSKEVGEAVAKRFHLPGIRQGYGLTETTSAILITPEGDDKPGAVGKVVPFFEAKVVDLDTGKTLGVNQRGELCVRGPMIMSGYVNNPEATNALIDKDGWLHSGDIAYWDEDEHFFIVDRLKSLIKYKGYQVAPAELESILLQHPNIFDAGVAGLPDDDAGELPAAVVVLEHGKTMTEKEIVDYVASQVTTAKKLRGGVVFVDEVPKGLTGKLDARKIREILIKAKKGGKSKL

Read-out in assay [6]: Cytochrome P450 (CYP24A1_1), CYP24A1 (gene 1591)
The assay is described as follows: LTEA_HepaRG_CYP24A1_1: Life Technologies and Expression Analysis (LTEA) Assay for Cytochrome P450 (CYP24A1_1) using HepaRG (AID 2283671; active = hit-call score of the fitted dose curve at least 0.9, where 1 is the maximum; inactive = score below 0.9). To be noted: mRNA level, 48 h; actives raise or lower the signal. In outline: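 HepaRG, 48 h exposure, 8-pt half-log series from 100 uM in 0.5% DMSO, duplicates. Readout: TaqMan qRT-PCR of CYP24A1 mRNA, housekeeping-normalized (ACTB/GAPDH/POLR2A). Bidirectional curve fit vs DMSO baseline.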

The nature of assay [7]: STM_H9_OrnithineISnorm_perc: Stemina devTOX quickPredict H9 human embryonic stem cell (hESC)-based Assay for Ornithine (ORN) Metabolite Biomarker, Normalized (AID 2283712; active = hit-call score of the fitted dose curve at least 0.9, where 1 is the maximum; inactive = score below 0.9;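 note: ornithine released into spent medium during last day measured by mass spectrometry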). In outline: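 Cells: undifferentiated H9 hESC. Dosing: 72 h, media replaced every 24 h. Sample: final 24-h conditioned media, 40% acetonitrile. Read: UPLC-HRMS ornithine area vs 13C standard, % DMSO control.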

Assay [8] can be described thus: STM_H9_CystineISnorm_perc: Stemina devTOX quickPredict H9 human embryonic stem cell (hESC)-based Assay for Cystine (CYSS) Metabolite Biomarker, Normalized (AID 2283713; active = hit-call score of the fitted dose curve at least 0.9, where 1 is the maximum; inactive = score below 0.9). In outline:
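Secreted cystine was measured by UPLC-HRMS in H9 hESC medium after 72h compound exposure with 24-hourly replenishment. Values are standard-normalized areas relative to 0.1% DMSO.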

Assay [9] can be described thus: STM_H9_OrnCyssISnorm_ratio: Stemina devTOX quickPredict H9 human embryonic stem cell (hESC)-based Assay for Ornithine (ORN):Cystine (CYSS) Ratio (AID 2283714). In outline:
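Undifferentiated H9 hESCs were exposed to compound for 72h with media and chemical replaced every 24h. Final 24-h conditioned media were deproteinized and analysed by UPLC-HRMS. ORN and CYSS peak areas were normalized to C13 internal standards and the ratio taken versus 0.1% DMSO.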

Assay [10] in a line: ArunA_CellTiter_hNC: Viability Assessment in the ArunA Biomedical's Oris Neural Crest (hNC) Cell Migration Assay (AID 2283752). In short, it runs like this:
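Viability of embryonic neural crest stem cells from the H9 line is scored 72 h after dosing, with DMSO as negative control and baseline. A drop in CellTiter Aqueous One signal indicates cytotoxicity.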

The nature of assay [11]: ArunA_CellTiter_hNP: Viability Assessment in the ArunA Biomedical's Oris Neural Crest (hNC) Cell Migration Assay (AID 2283753). In outline:
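H9-derived hNP1 neuroprogenitors, 60,000/well on Matrigel, cultured 16 h, then 72 h chemical exposure in test medium. Cell titer via CellTiter Aqueous One; positive-direction fit vs DMSO.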

The nature of assay [12]: ArunA_Migration_hNP: ArunA Biomedical's Oris Neuroprogenitor (hNP) Cell Migration Assay (AID 2283754). In outline: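 Human H9-derived hNP1 neuroprogenitors on Matrigel with LIF/bFGF, plated around seeding stoppers for 16 h at 37C; stoppers removed at start of 72 h chemical exposure. Calcein-AM staining, fluorescence 494/517 nm in detection zone; loss-of-signal vs DMSO; cytochalasin D control.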

Assay [13] is described as follows: ArunA_Migration_hNC: ArunA Biomedical's Oris Neural Crest (hNC) Cell Migration Assay (AID 2283755). In outline: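 Human H9-derived neural crest stem cells, 60,000/well on Matrigel, 16 h at 37C, then 72 h chemical exposure after seeding-stopper removal. Migration into detection zone read as calcein-AM fluorescence (ex494/em517), relative to DMSO.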
Assay [14] is described as follows: ArunA_NOG_NucleusCount: ArunA Biomedical's Neurite Outgrowth (NOG) Assay for Nucleus Count (AID 2283756). In short, it runs like this: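 Human H9-derived differentiated neurons were exposed for 48 h right after seeding. Hoechst-stained nuclei gated by size and intensity were counted by automated high-content imaging as viable neurons. Loss of signal vs DMSO.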

Assay [15] in a line: ArunA_NOG_NeuriteLength: ArunA Biomedical's Neurite Outgrowth (NOG) Assay for Neurite Length (AID 2283757). In short, it runs like this:
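Differentiated human H9-derived neurons were exposed for 48 h from seeding, then stained with Hoechst and βIII-tubulin. Automated high-content imaging gave total neurite length per valid neuron, counting processes >10 um. Loss of signal was scored versus DMSO.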

The nature of assay [16]: ArunA_NOG_NeuritesPerNeuron: ArunA Biomedical's Neurite Outgrowth (NOG) Assay for Neurites Per Neuron (AID 2283758). In short, it runs like this:
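Differentiated human H9-derived neurons exposed to chemicals for 48 h from seeding, then stained with Hoechst and βIII-tubulin/DyLight 488. Automated imaging counted neurites (processes >10 um) per valid neuron; loss of signal versus DMSO scored.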

The nature of assay [17]: ArunA_NOG_BranchPointsPerNeurite: ArunA Biomedical's Neurite Outgrowth (NOG) Assay for Branch Points Per Neurite (AID 2283759). In short, it runs like this:
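Automated image analysis traced neurites (processes >10 um) from valid cell bodies after Hoechst and βIII-tubulin staining. hNN cells from H9 embryonic stem cells, 48 h exposure. Fitted bidirectionally against DMSO.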

Several values for one entry are separate records, joined by “and”; a condition that tells them apart may be missing. Equal entries are not always repeated. Records with an inconclusive call do not appear. Some compounds were tested as several samples or in several runs, with calls that do not always agree. Activity calls are given as the source filed them. Rule for the calls, unless noted: active = hit-call score of the fitted dose curve at least 0.9, where 1 is the maximum; inconclusive = response in the unintended direction; inactive = score below 0.9.

The AC50 is the concentration giving half of the maximal activity seen. Turning to `CN(C)c1ccc(Cc2ccc(N(C)C)cc2)cc1`, the compound was classed as inactive in [1], in assay [3], in assay [4] and in assay [5]. Besides, the concentration at half-maximal activity (AC50) in assay [2] was 25.2 µM (active).
Turning to `CCOC(=O)CC(CC(=O)OCC)(OC(C)=O)C(=O)OCC`, the compound was called inactive in assay [1], in [2] and in assay [4].
In the case of `CC(C)c1cccc(C(C)C)c1N1C(=O)c2ccc(O)cc2C1=O`, the call in [1], in [6], in [14], in assay [15] and in assay [17] was inactive. Also, the concentration at half-maximal activity (AC50) in [2] was 4.71 µM (active); in assay [7], 27.8 µM (active); in [8], 24 µM (active); in [9], 14.9 µM (active); in [3] it was 3.83 µM (active); in [4], 29.5 µM (active). Also, the AC50 in assay [10] is 4.05 µM (active) and 11.8 µM (active); in assay [11], 20.7 µM (active); in assay [12] it was 7.81 µM (active) and 3.04 µM (active); in assay [13], 7.71 µM (active) and 2.24 µM (active); in assay [15] it was 13.3 µM (active); in [16], 5 µM (active) and 13.3 µM (active).
Consider `CC[C@H](C)C(=O)O[C@H]1C[C@@H](C)C=C2C=C[C@H](C)[C@H](CC[C@@H]3C[C@@H](O)CC(=O)O3)[C@H]21`, for which the compound was called inactive in assay [1], in [7], in assay [3] and in [5]. Also, the AC50 in assay [2] was 7.47 nM (active) and 5.89 nM (active) and 5.45 nM (active); in assay [8], 13.2 µM (active); in [9] it was 6.84 µM (active); in assay [4] it was 1.68 µM (active); in [5], 77.6 µM (active).
`CCOc1cccc(-n2cc(C(=O)N3CCN(c4cc(C(=O)O)c5ccccc5c4)CC3)nc2-c2ccc(C)cc2)c1`: the outcome in [1], in [3], in [4] and in assay [5] was inactive. The concentration at half-maximal activity (AC50) in assay [2] is 16.6 µM (active).
With `CC(C)CCCCCCCOC(=O)CCCCC(=O)OCCCCCCCC(C)C`, the result in assay [1], in [2] and in assay [4] was inactive.
On to `Fc1ccccc1[C@@H](F)COC1CCC(Nc2ncnc3[nH]ncc23)CC1` (stereo partly drawn), for which the outcome in assay [1], in [7], in assay [8], in assay [9] and in assay [4] was inactive. In addition, the concentration at half-maximal activity (AC50) is 13.8 µM (active) in [2] and 6.77 µM (active) in [3].
Take `CCC(C)(C)C(=O)O[C@H]1C[C@@H](C)C=C2C=C[C@H](C)[C@H](CC[C@@H]3C[C@@H](O)CC(=O)O3)[C@H]21`: the half-maximal activity concentration (AC50) is 0.664 µM (active) in [1]; 115 nM (active) and 2.58 nM (active) and 7.92 nM (active) in [2]; 0.000728 µM (active) in assay [7]; 0.403 µM (active) in assay [4]. In addition, the result in assay [8], in assay [3] and in assay [5] was inactive.
Take `COc1ccc(-n2nc(C(F)F)cc2-c2ccc(S(C)=O)cc2)cc1` (stereo not drawn): the AC50 was 38.2 µM (active) in [1], 88.9 µM (active) in assay [2] and 151 µM (active) in assay [4]. Also, the compound was classed as inactive in [3].
`C=CC(=C)CCC=C(C)C`: the result in assay [1], in assay [6] and in assay [4] was inactive.
`O=C(O)c1cccc(N(Cc2cccnc2)c2ccc(OC(F)F)c(OC(F)F)c2)c1`: the compound was classed as inactive in assay [1], in assay [3], in assay [4] and in assay [5]. The AC50 in [2] was 26.5 µM (active).
